MsrA inhibitor: inhibits bovine methionine sulfoxide reductase A | purified bovine MsrA, absorbance read-out | inhibition, % at 15.5 µM | actives 0.75% (n = 360,000);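 further: 0% = vehicle wells with enzyme and 100% = reference inhibitor wells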
GC-B act: GC-B (human) receptor activation; AID 1920062; HEK293-GC-B cells, CNP EC30, cGMP TR-FRET; 0% at EC30 CNP, 100% saturating CNP; actives 0.11% (n = 370,000); activation, % at 10 µM;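 active means activation at 10 µM reaching about 35% in either raw or pattern-adjusted values, limit read from the data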
MsrA act: activates bovine MsrA enzyme. activation, % at 10.6 µM. AID 602163. purified bovine MsrA, absorbance read-out. actives 0.3% (n = 360,000); in the data active means activation above about 7.5%;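 further: 0% = vehicle and 100% = reference activator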
NPR1 activator: GC-A (human) enzyme activation; actives 0.14% (n = 370,000); P16066; activation, % at 10 µM; HEK293 GC-A cells, cGMP TR-FRET, EC30 ANP; 0% at EC30 ANP, 100% saturating ANP; in the data active means activation above about 40%
MsrA inh confirm: confirmation of bovine MsrA inhibitors; AID 651822; purified bovine MsrA, absorbance read-out; actives 41% (n = 2,300); inhibition, % at 15.5 µM; shares compounds with MsrA inhibitor;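 further: coupled to thioredoxin reductase with NADPH and selenocystamine and DMSO as substrate; 0% = vehicle only and 100% = full effect of reference inhibitor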
Numbers without * were called inactive. Hits are enriched below; roughly 1.2% of the tested compounds scored in any of these assays. Unless noted, no stated cut-off is given here; in the data, active means inhibition above about 4.5%; inactive means the rest.

CC(=O)Nc1sc2c(c1-c1nc3ccccc3s1)CCN(C(C)C)CC2 was read as GC-B act -1 and NPR1 activator 8.
`O=C(CCl)Nc1ccc(C(=O)NCC2COc3ccccc3O2)cc1` (configuration not stated) gave GC-B act -1 and NPR1 activator -2.
`Cc1c(N=C/C=C2\N(C)c3ccccc3C2(C)C)c(=O)n(-c2ccccc2)n1C` gave MsrA inhibitor 6.1*, GC-B act 4, MsrA act -9, NPR1 activator -3 and MsrA inh confirm 4.9*.
For COCCCNc1nc2ccccc2nc1NS(=O)(=O)c1ccc(OC)cc1 the results were MsrA inhibitor 3, GC-B act -3, MsrA act 0 and NPR1 activator -1.
CCS(=O)(=O)Nc1ccc(C2=NN(C(=O)c3ccco3)C(c3ccco3)C2)cc1 (configuration not stated) was read as MsrA inhibitor 5.1*, GC-B act -9, MsrA act 0, NPR1 activator -17 and MsrA inh confirm 3.
Screening O=C(Nc1ccccc1)/C(=C/c1ccccc1)NC(=O)c1ccco1 returned MsrA inhibitor -1, GC-B act -1, MsrA act -5 and NPR1 activator 0.
`Cc1ccc(C(=O)N=c2sccn2C)cc1S(=O)(=O)N1CCOCC1` gave MsrA inhibitor 6.0*, GC-B act -2, MsrA act -3, NPR1 activator 1 and MsrA inh confirm 3.
For COCCCn1c(-c2ccco2)nc2ccccc2c1=O the results were MsrA inhibitor 0, GC-B act 1, MsrA act 1 and NPR1 activator 4.
Screening CN(C)C(=O)COc1ccc2cc(-c3ccccc3)c(=O)oc2c1 returned MsrA inhibitor 4.7*, GC-B act -2, MsrA act -3, NPR1 activator 7 and MsrA inh confirm 3.
For CC(=O)c1c(OCC(=O)O)ccc2c(C)cc(=O)oc12 the results were MsrA inhibitor 1, GC-B act 3, MsrA act -4 and NPR1 activator 2.
Cc1cc(NC(=O)CSc2nc3c([nH]c4ccccc43)c(=O)n2-c2cccc(C(F)(F)F)c2)no1 was read as MsrA act 1.
COc1ccc(Oc2c(C)oc3c(CN(C)C)c(O)ccc3c2=O)cc1 was read as MsrA inhibitor 2, GC-B act 0, MsrA act -3 and NPR1 activator -1.
For O=C(N/N=C/c1cccc(O)c1)c1cc(-c2ccccc2)nc2ccccc12 the results were MsrA inhibitor 1, GC-B act -2, MsrA act -3 and NPR1 activator 1.
Screening CCN(C(=O)C1CCN(c2ncccn2)CC1)c1ccccc1 returned GC-B act 8 and NPR1 activator 2.
`CCOC(=O)/C(=C/C=C/c1ccccc1)NC(=O)c1ccccc1` gave MsrA inhibitor 5.6*, GC-B act -7, MsrA act -5, NPR1 activator 1 and MsrA inh confirm 2.
COC(=O)[C@]12C[C@H](CC(=O)NCc3ccc(C)o3)C(=O)N(Cc3ccccc3)C1=C[C@H](C(C)(C)C)O[C@@H]2C was read as MsrA inhibitor 0, GC-B act -10 and NPR1 activator -9.
`CC(C)C[C@H](NC(=O)N1CCOCC1)C(=O)N1CCC[C@H]1C(=O)NCc1ccccc1` gave MsrA inhibitor 1, GC-B act -1 and NPR1 activator 0.
Oc1ccc(C=NNC(=S)Nc2cccnc2)nc1 was read as MsrA inhibitor 7.0*, GC-B act 6, MsrA act -3, NPR1 activator 1 and MsrA inh confirm 5.5*.
Screening CCCCNC(=O)NC1CCN(CC(=O)Nc2ccc3c(c2)OCCO3)CC1 returned GC-B act -4 and NPR1 activator 0.
Cc1cccc(-n2c(C)cc(C=C(C#N)C#N)c2C)c1 was read as MsrA inhibitor -1, GC-B act -3, MsrA act -1 and NPR1 activator -1.
`O=C(NCc1ccccc1)/C(=C\c1ccc(O)cc1)NC(=O)c1ccco1` gave MsrA inhibitor 4.8*, GC-B act -1, MsrA act -5, NPR1 activator 3 and MsrA inh confirm 1.
`C=CCc1c(C)nc(C)nc1N/N=C/c1ccccc1` gave MsrA inhibitor 4.7*, GC-B act 3, MsrA act -3, NPR1 activator 4 and MsrA inh confirm 4.8*.
Screening COc1cc(/C=N/N(C)c2ccccc2)ccc1O returned MsrA inhibitor 5.3*, GC-B act -4, MsrA act -1, NPR1 activator -1 and MsrA inh confirm 4.

From PubChem
